Common to all, as to experiment: DAPPL (digital affinity profiling via proximity ligation, sequencing); 10 mM Tris-HCl pH 7.5, 50 mM NaCl, 1 mM DTT, 4% glycerol, room temperature, 30 min; GST-TFs on glutathione beads, 16-mer random dsDNA library, 0.1% formaldehyde crosslink after washing; high values mean tight binding
Common to all, as to settings: protein: recombinant; tags: N-terminal GST; dsDNA, one strand shown

One test has as its target T1, ERF (Homo sapiens, UniProt P50548 1-548).
T1 sequence: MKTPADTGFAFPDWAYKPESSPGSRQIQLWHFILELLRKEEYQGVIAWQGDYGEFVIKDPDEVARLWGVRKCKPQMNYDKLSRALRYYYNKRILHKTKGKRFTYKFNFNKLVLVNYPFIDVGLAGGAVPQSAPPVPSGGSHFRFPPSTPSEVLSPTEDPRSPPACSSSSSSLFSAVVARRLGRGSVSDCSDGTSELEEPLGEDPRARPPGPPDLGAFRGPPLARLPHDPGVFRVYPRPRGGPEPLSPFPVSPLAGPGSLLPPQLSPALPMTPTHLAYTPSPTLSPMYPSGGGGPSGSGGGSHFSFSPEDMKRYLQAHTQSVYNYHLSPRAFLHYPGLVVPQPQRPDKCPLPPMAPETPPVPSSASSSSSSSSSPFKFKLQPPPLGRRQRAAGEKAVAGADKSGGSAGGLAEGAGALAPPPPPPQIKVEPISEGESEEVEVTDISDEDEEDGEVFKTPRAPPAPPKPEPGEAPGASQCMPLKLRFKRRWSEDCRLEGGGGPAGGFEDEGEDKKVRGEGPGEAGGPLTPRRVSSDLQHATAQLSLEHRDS
In outline: (§1)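 Pools were built from human transcription factors expressed in yeast as GST fusions, captured on glutathione beads and DNA-barcoded, along with a tag-only sample. Incubation with 200 nmole of a 16-mer random double-stranded DNA library lasted 30 min at room temperature in Tris/NaCl/DTT/glycerol buffer, and was followed by washing, 0.1% formaldehyde crosslinking, proximity ligation, PCR amplification and Illumina NextSeq500 sequencing. Binding signal is the quotient of each hexamer's read frequency for a factor and its frequency for the tag-only sample.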

The next test deals with T2, ETV3L (Homo sapiens, UniProt Q6ZN32 1-361).
T2 sequence: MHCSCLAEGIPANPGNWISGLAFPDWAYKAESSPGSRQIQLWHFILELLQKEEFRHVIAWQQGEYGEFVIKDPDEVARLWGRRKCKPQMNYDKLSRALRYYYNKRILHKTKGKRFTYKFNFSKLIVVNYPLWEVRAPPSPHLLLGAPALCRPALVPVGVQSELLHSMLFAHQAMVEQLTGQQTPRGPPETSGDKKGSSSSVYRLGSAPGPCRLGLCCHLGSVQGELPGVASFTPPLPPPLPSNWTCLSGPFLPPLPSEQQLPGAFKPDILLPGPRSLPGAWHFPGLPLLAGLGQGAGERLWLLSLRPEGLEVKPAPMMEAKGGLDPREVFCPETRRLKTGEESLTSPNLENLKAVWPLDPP
In outline:
as §1

In the next test the target is T3, ETS2 (Homo sapiens, UniProt P15036 1-469).
T3 sequence: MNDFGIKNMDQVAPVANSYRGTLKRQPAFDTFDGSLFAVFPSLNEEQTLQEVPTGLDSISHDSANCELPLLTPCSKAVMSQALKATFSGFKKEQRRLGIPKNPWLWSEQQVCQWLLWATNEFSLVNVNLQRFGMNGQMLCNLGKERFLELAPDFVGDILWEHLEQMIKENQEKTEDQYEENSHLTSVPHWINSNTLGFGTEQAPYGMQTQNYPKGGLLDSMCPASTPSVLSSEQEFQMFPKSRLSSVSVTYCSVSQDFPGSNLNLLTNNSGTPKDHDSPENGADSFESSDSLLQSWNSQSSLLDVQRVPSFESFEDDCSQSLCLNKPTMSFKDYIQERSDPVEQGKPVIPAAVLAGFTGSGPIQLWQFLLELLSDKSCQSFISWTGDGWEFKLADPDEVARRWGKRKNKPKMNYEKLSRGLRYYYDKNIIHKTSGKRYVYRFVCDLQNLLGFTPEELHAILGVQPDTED
The essentials:
as §1

Another test has as its target T4, SPDEF (Homo sapiens, UniProt O95238 1-335).
T4 sequence: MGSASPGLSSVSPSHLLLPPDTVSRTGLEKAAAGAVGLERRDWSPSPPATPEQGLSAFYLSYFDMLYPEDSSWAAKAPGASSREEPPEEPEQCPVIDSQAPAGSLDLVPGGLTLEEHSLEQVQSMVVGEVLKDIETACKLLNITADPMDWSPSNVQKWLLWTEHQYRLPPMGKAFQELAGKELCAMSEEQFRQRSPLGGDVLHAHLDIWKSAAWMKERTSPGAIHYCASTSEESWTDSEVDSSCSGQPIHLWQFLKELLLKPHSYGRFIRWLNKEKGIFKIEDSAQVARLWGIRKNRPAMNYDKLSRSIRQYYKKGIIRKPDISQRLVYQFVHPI
The essentials:
as §1

In the next test the target is T5, ETV7 (Homo sapiens, UniProt Q9Y603 1-341).
T5 sequence: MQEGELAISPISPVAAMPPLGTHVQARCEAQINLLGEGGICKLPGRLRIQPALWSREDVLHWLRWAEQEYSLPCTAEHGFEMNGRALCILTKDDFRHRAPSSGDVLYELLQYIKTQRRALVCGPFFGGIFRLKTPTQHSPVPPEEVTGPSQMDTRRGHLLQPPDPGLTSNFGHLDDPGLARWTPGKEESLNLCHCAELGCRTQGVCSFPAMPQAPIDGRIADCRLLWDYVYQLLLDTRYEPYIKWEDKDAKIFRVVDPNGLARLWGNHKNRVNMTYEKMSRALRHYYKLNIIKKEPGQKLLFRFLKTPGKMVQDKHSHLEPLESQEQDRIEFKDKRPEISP
The essentials:
as §1

The next test concerns the target T6, ELF5 (Homo sapiens, UniProt Q9UKW6-2 1-255).
T6 sequence: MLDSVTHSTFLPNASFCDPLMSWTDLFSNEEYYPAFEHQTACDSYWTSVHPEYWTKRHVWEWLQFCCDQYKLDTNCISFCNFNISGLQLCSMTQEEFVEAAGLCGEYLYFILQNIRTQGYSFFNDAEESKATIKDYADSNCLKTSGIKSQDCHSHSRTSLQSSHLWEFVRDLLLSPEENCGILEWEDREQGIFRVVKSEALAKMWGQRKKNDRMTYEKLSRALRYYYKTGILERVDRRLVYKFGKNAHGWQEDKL
In outline:
as §1

The target in another test is T7, ETV3 (Homo sapiens, UniProt P41162-2 1-143).
T7 sequence: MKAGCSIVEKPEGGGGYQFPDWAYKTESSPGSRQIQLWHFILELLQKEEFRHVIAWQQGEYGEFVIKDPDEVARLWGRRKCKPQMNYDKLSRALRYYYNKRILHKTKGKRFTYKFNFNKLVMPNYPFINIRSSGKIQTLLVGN
In outline:
as §1

A further test deals with ETV6 (Homo sapiens, UniProt P41212 1-452). The essentials: as §1
Sequence of ETV6 (P41212 whole entry): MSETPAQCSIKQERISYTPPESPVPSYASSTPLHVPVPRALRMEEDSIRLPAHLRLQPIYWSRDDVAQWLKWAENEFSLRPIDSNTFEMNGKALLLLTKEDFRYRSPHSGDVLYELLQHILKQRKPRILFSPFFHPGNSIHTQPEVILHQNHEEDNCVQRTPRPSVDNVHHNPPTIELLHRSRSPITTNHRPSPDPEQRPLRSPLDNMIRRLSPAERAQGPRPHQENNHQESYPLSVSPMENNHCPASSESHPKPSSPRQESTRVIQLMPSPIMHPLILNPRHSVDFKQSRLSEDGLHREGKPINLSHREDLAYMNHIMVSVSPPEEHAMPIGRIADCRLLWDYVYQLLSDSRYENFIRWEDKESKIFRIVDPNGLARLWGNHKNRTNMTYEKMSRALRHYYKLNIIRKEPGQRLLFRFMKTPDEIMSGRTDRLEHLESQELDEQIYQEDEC

Among the data in PMC7862700, “An all-to-all approach to the identification of sequence-specific readers for epigenetic DNA modifications on cytosine” are binding signal values, retold here.

On to TGCTCT, for which the binding signal with ERF was 1.35 fold enrichment (6-mer frequency, TF over GST control); with ETV3L, 1.37 fold enrichment (6-mer frequency, TF over GST control); with ETS2 it was 1.4 fold enrichment (6-mer frequency, TF over GST control); in the test with SPDEF it was 1.17 fold enrichment (6-mer frequency, TF over GST control); with ETV7, 1.24 fold enrichment (6-mer frequency, TF over GST control); with ELF5, 1.27 fold enrichment (6-mer frequency, TF over GST control). In addition, the binding signal with ETV3 was 1.29 fold enrichment (6-mer frequency, TF over GST control); with ETV6, 1.31 fold enrichment (6-mer frequency, TF over GST control).
Take TATTCC: the binding signal with ERF was 1.49 fold enrichment (6-mer frequency, TF over GST control); with ETV3L, 1.73 fold enrichment (6-mer frequency, TF over GST control); in the test with ETS2 it was 1.58 fold enrichment (6-mer frequency, TF over GST control); with SPDEF, 1.83 fold enrichment (6-mer frequency, TF over GST control); in the test with ETV7 it was 1.66 fold enrichment (6-mer frequency, TF over GST control); with ELF5 it was 1.99 fold enrichment (6-mer frequency, TF over GST control). The binding signal with ETV3 was 1.64 fold enrichment (6-mer frequency, TF over GST control); in the test with ETV6, 1.67 fold enrichment (6-mer frequency, TF over GST control).
Regarding TAAAAT, the binding signal in the test with ERF is 1.22 fold enrichment (6-mer frequency, TF over GST control); in the test with ETV3L, 1.28 fold enrichment (6-mer frequency, TF over GST control); with ETS2, 1.28 fold enrichment (6-mer frequency, TF over GST control); with SPDEF, 1.14 fold enrichment (6-mer frequency, TF over GST control); in the test with ETV7, 1.17 fold enrichment (6-mer frequency, TF over GST control); with ELF5, 1.15 fold enrichment (6-mer frequency, TF over GST control). In addition, the binding signal with ETV3 was 1.17 fold enrichment (6-mer frequency, TF over GST control); in the test with ETV6, 1.18 fold enrichment (6-mer frequency, TF over GST control).
Turning to TTGCCC, the binding signal with ERF is 1.3 fold enrichment (6-mer frequency, TF over GST control); with ETV3L it was 1.41 fold enrichment (6-mer frequency, TF over GST control); in the test with ETS2 it was 1.43 fold enrichment (6-mer frequency, TF over GST control); with SPDEF it was 1.38 fold enrichment (6-mer frequency, TF over GST control); with ETV7 it was 1.38 fold enrichment (6-mer frequency, TF over GST control); with ELF5 it was 1.22 fold enrichment (6-mer frequency, TF over GST control). The binding signal with ETV3 is 1.35 fold enrichment (6-mer frequency, TF over GST control); with ETV6 it was 1.23 fold enrichment (6-mer frequency, TF over GST control).
Regarding CCTATA, the binding signal in the test with ERF was 1.33 fold enrichment (6-mer frequency, TF over GST control); with ETV3L, 1.34 fold enrichment (6-mer frequency, TF over GST control); with ETS2 it was 1.42 fold enrichment (6-mer frequency, TF over GST control); with SPDEF it was 1.45 fold enrichment (6-mer frequency, TF over GST control); in the test with ETV7, 1.31 fold enrichment (6-mer frequency, TF over GST control); with ELF5, 1.39 fold enrichment (6-mer frequency, TF over GST control). Besides, the binding signal with ETV3 was 1.36 fold enrichment (6-mer frequency, TF over GST control); with ETV6, 1.39 fold enrichment (6-mer frequency, TF over GST control).
For the sequence CATCTT, the binding signal is 1.26 fold enrichment (6-mer frequency, TF over GST control) with ERF; 1.28 fold enrichment (6-mer frequency, TF over GST control) with ETV3L; 1.23 fold enrichment (6-mer frequency, TF over GST control) with ETS2; 1.03 fold enrichment (6-mer frequency, TF over GST control) in the test with SPDEF; 1.25 fold enrichment (6-mer frequency, TF over GST control) with ETV7; 1.17 fold enrichment (6-mer frequency, TF over GST control) with ELF5. For the same sequence, the binding signal is 1.18 fold enrichment (6-mer frequency, TF over GST control) in the test with ETV3 and 1.25 fold enrichment (6-mer frequency, TF over GST control) with ETV6.
TCCACA: the binding signal is 1.31 fold enrichment (6-mer frequency, TF over GST control) with ERF; 1.24 fold enrichment (6-mer frequency, TF over GST control) with ETV3L; 1.29 fold enrichment (6-mer frequency, TF over GST control) with ETS2; 1.25 fold enrichment (6-mer frequency, TF over GST control) in the test with SPDEF; 1.17 fold enrichment (6-mer frequency, TF over GST control) with ETV7; 1.13 fold enrichment (6-mer frequency, TF over GST control) in the test with ELF5. Further, the binding signal with ETV3 was 1.2 fold enrichment (6-mer frequency, TF over GST control); with ETV6, 1.25 fold enrichment (6-mer frequency, TF over GST control).
Consider AGATTC, for which the binding signal is 1.05 fold enrichment (6-mer frequency, TF over GST control) with ERF; 1.23 fold enrichment (6-mer frequency, TF over GST control) with ETV3L; 1.08 fold enrichment (6-mer frequency, TF over GST control) with ETS2; 1.17 fold enrichment (6-mer frequency, TF over GST control) in the test with SPDEF; 1.18 fold enrichment (6-mer frequency, TF over GST control) in the test with ETV7; 1.09 fold enrichment (6-mer frequency, TF over GST control) with ELF5. For the same sequence, the binding signal with ETV3 is 1.15 fold enrichment (6-mer frequency, TF over GST control); with ETV6, 1.22 fold enrichment (6-mer frequency, TF over GST control).
